Some test systems named below: SK-MEL-2 melanoma; EKVX NSCLC; SN12C renal; UO-31 renal; TK-10 renal; ACHN renal; CAKI-1 renal; A498 renal; CCRF-CEM leukemia; MOLT-4 leukemia; SR leukemia; RPMI-8226 leukemia; OVCAR-8 ovarian; OVCAR-5 ovarian; SK-OV-3 ovarian; IGROV1 ovarian; OVCAR-3 ovarian; HS 578T breast; NCI/ADR-RES ovarian; OVCAR-4 ovarian.
Common to all, as to assay: NCI-60 one-dose screen, 48 h (100 = growth as untreated, 0 = no growth, -100 = all killed)
Conditions in all cases: 10 µM unless noted

The structures appear in SMILES notation. The panel holds about 83,000 compounds, 20% with a hit somewhere; the sample as a whole holds those more often.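 For each line, cells grew in 96-well plates with the test compound present at a single concentration for 48 hours.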 Unmarked numbers belong to inactive results. Active and inactive are the calls of the source. How the source made its calls: active means growth percent below 10; inactive means the rest.

As to `CCCCCCCOc1ccc(S(=O)(=O)Nc2ccc(C)c(F)c2C(=O)O)cc1`, the growth was 102% with SK-MEL-2 melanoma; 95.4% with EKVX NSCLC; 94.9% in the test on SN12C renal; 75% in the test with UO-31 renal; 96.2% in the test on TK-10 renal; 101% in the test with ACHN renal. Also, the growth was 93% in the test on CAKI-1 renal; 102% in the test with A498 renal; 81.6% in the test with CCRF-CEM leukemia; 98.3% in the test on MOLT-4 leukemia; 98.7% with SR leukemia; 54.9% in the test on RPMI-8226 leukemia. In addition, the growth in the test on OVCAR-8 ovarian is 97.1%; in the test with OVCAR-5 ovarian it was 107%; in the test with SK-OV-3 ovarian it was 104%; in the test with IGROV1 ovarian it was 109%; in the test with OVCAR-3 ovarian, 99.9%; in the test with HS 578T breast, 87.8%. In addition, the growth in the test with NCI/ADR-RES ovarian was 94.4%.
Take `Cc1ccccc1Nc1nnc(-c2c[nH]c3ccccc23)o1`: the growth in the test with SK-MEL-2 melanoma is -10.8% (active); with EKVX NSCLC it was 20.1%; with SN12C renal, 33.8%; in the test with UO-31 renal, 33.8%; with TK-10 renal, 60.2%; with ACHN renal, 39.5%. Also, the growth in the test with CAKI-1 renal is 29.4%; with A498 renal it was 101%; with CCRF-CEM leukemia, 10.5%; in the test with MOLT-4 leukemia, 9.88% (active); with SR leukemia, 15.5%; in the test on RPMI-8226 leukemia, 7.25% (active). Also, the growth is 18.9% in the test on OVCAR-8 ovarian; 33.4% in the test with OVCAR-5 ovarian; 17.6% in the test with SK-OV-3 ovarian; 20.8% with IGROV1 ovarian; 7.3% (active) in the test with OVCAR-3 ovarian; -2.08% (active) in the test with HS 578T breast. For the same compound, the growth in the test on NCI/ADR-RES ovarian was -20.2% (active).
For the compound `COc1cc2cc(C(=O)N3C[C@@H](CCl)c4c3cc(OC(=O)N(CCC(=O)N3CCN(C)CC3)C3CCCCC3)c3ccccc43)[nH]c2c(OC)c1OC`, the growth with SK-MEL-2 melanoma was -82.4% (active); in the test on EKVX NSCLC, -78.8% (active); with SN12C renal it was -82.8% (active); with UO-31 renal, -73.2% (active); in the test on TK-10 renal it was -71.3% (active); in the test on ACHN renal it was -84.6% (active). The growth is -79.1% (active) in the test on CAKI-1 renal; -19.9% (active) with A498 renal; -34.3% (active) with CCRF-CEM leukemia; -19.8% (active) in the test on MOLT-4 leukemia; -38.8% (active) with SR leukemia; -30.3% (active) in the test on RPMI-8226 leukemia. Further, the growth was -48.3% (active) with OVCAR-8 ovarian; -59.1% (active) in the test with OVCAR-5 ovarian; -57.7% (active) with SK-OV-3 ovarian; -59.2% (active) with IGROV1 ovarian; -34% (active) in the test with HS 578T breast; -62.1% (active) with NCI/ADR-RES ovarian.
For `Cc1ccccc1NC(=O)c1cccc(NC(=O)CCl)c1`, the growth in the test with SK-MEL-2 melanoma was 92.9%; in the test on EKVX NSCLC, 97%; with SN12C renal, 15.4%; in the test on UO-31 renal it was 71.3%; in the test with TK-10 renal, 88.2%; in the test on ACHN renal it was 22.8%. The growth with CAKI-1 renal was 74.5%; in the test on A498 renal, 105%; in the test with CCRF-CEM leukemia it was 8.03% (active); in the test with MOLT-4 leukemia, 29.7%; in the test on SR leukemia, 16.4%; in the test with RPMI-8226 leukemia it was 26%. The growth with OVCAR-5 ovarian was 70.4%; in the test with OVCAR-4 ovarian, 73.7%; with SK-OV-3 ovarian, 81.3%; in the test on IGROV1 ovarian, 29.5%; in the test with OVCAR-3 ovarian it was 49%; in the test on HS 578T breast, 78%. In addition, in the test on NCI/ADR-RES ovarian, the growth was 38.9%.
`O=C1Nc2cc(-c3ccc(NS(=O)(=O)c4ccc(F)c(Cl)c4)cc3)ccc2/C1=C/c1ccc[nH]1`: the growth was 55.8% with SK-MEL-2 melanoma; 1.79% (active) in the test with EKVX NSCLC; 55.3% with SN12C renal; 35.6% with UO-31 renal; 54.5% in the test with TK-10 renal; 6.04% (active) in the test on ACHN renal. The growth in the test with CAKI-1 renal is 33%; in the test with A498 renal, 52.1%; in the test with CCRF-CEM leukemia it was 39.7%; with MOLT-4 leukemia it was 11.7%; in the test on SR leukemia it was 6.77% (active); in the test with RPMI-8226 leukemia, 21.4%. The growth was 19.7% in the test with OVCAR-5 ovarian; 26.4% in the test on OVCAR-4 ovarian; 39.6% with SK-OV-3 ovarian; 45.9% with IGROV1 ovarian; 56.9% with OVCAR-3 ovarian; 45.6% in the test with HS 578T breast. Besides, the growth with NCI/ADR-RES ovarian is 29.7%.
As to `CC(Nc1ncnc2ccc(-c3ccc4oc(N)nc4c3)cc12)c1ccccc1` (centres undefined), the growth is 34.6% in the test on SK-MEL-2 melanoma; 5.01% (active) in the test with EKVX NSCLC; -17.7% (active) in the test with SN12C renal; -76.4% (active) in the test on UO-31 renal; -41.4% (active) with TK-10 renal; -64.2% (active) in the test with ACHN renal. For the same compound, the growth in the test on CAKI-1 renal is -40.6% (active); in the test on A498 renal, 49.8%; in the test on CCRF-CEM leukemia, 2.38% (active); in the test on MOLT-4 leukemia it was -39.9% (active); with SR leukemia, -53.7% (active); in the test with RPMI-8226 leukemia, -17.9% (active). In addition, the growth was -40.7% (active) in the test with OVCAR-8 ovarian; 25.4% in the test with OVCAR-5 ovarian; -22.2% (active) with SK-OV-3 ovarian; -77.5% (active) in the test on IGROV1 ovarian; -19.5% (active) in the test with OVCAR-3 ovarian; -31.7% (active) with HS 578T breast. The growth with NCI/ADR-RES ovarian was -18.7% (active).
For the compound `COc1ccc2[nH]cc(-c3cc4nc(-c5cn(C)c6ncc(Br)cc56)cc(N)n4n3)c2c1`, the growth in the test on SK-MEL-2 melanoma was -34.7% (active); in the test with EKVX NSCLC it was -82.7% (active); in the test on SN12C renal, -83.2% (active); in the test on UO-31 renal it was -69.1% (active); with TK-10 renal, -42.5% (active); with ACHN renal it was -97.6% (active). The growth with CAKI-1 renal was -86.1% (active); in the test with A498 renal it was -51% (active); in the test with CCRF-CEM leukemia, -31% (active); in the test with MOLT-4 leukemia, -27.5% (active); in the test on SR leukemia, -16.1% (active); in the test with RPMI-8226 leukemia it was -6.2% (active). Besides, the growth with OVCAR-8 ovarian was -55.2% (active); in the test on OVCAR-5 ovarian, -83.6% (active); with OVCAR-4 ovarian it was -36.5% (active); in the test on SK-OV-3 ovarian, -42.6% (active); in the test on OVCAR-3 ovarian, -67.3% (active); with HS 578T breast, -27.8% (active). For the same compound, in the test on NCI/ADR-RES ovarian, the growth was -44.8% (active).
As to `O=C(CSc1nc2sc3c(c2c(=O)n1-c1ccc(Cl)cc1)CCCC3)NNC(=O)c1ccc(F)cc1`, the growth is 104% with SK-MEL-2 melanoma; 63.3% in the test on EKVX NSCLC; 40.1% with SN12C renal; 56% in the test with UO-31 renal; 163% in the test on TK-10 renal; 85.6% in the test with ACHN renal. In addition, the growth in the test on CAKI-1 renal is 73.1%; in the test with A498 renal, 121%; in the test on CCRF-CEM leukemia, 73.6%; in the test on MOLT-4 leukemia it was 81.3%; in the test on SR leukemia it was 46.3%; with RPMI-8226 leukemia, 83.2%. Further, the growth with OVCAR-8 ovarian is 35.4%; in the test with OVCAR-5 ovarian, 73.8%; in the test on SK-OV-3 ovarian, 90.5%; in the test on IGROV1 ovarian, 63.3%; in the test on HS 578T breast, 79.9%.

The record behind these values is PubChem BioAssay (NCI).
